A short description of experiment [1]: qHTS assay to identify small molecule antagonists of the glucocorticoid receptor (GR) signaling pathway - cell viability counter screen (AID 720693; further: nearly all actives have a fitted effect of over 55% in size; further: potency means the concentration at half of the fitted maximal effect). (In general: qHTS replaces the single test concentration by a dilution series.)
Experiment [2] in a line: qHTS assay for identifying genotoxic compounds that show differential cytotoxicity against isogenic chicken DT40 cell lines with known DNA damage response pathways - wild type cell line (AID 743012). Further: nearly all actives have a fitted effect of over 60% in size. Further: potency means the concentration at half of the fitted maximal effect. The gist of the method:
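CellTiter-Glo luminescence readout of viability in wild type DT40 cells after 40 h compound exposure at 37 C/5% CO2; 300 cells/well; reagent incubated 30 min at room temperature before reading.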

Experiment [3] is described as follows: qHTS assay for identifying genotoxic compounds that show differential cytotoxicity against isogenic chicken DT40 cell lines with known DNA damage response pathways - Rev3 mutant cell line (AID 743014). Further: nearly all actives have a fitted effect of over 55% in size. Further: potency means the concentration at half of the fitted maximal effect.
Experiment [4] in a line: qHTS assay for identifying genotoxic compounds that show differential cytotoxicity against isogenic chicken DT40 cell lines with known DNA damage response pathways - Rad54/Ku70 mutant cell line (AID 743015). Further: nearly all actives have a fitted effect of over 60% in size. Further: potency means the concentration at half of the fitted maximal effect.
A short description of experiment [5]: qHTS assay to identify small molecule antagonists of the androgen receptor (AR) signaling pathway - cell viability counter screen (AID 743033; further: nearly all actives have a fitted effect of over 45% in size; further: potency means the concentration at half of the fitted maximal effect).
Experiment [6] concerns the target Androgen receptor (Homo sapiens) (UniProt P10275). As to the kind of experiment: qHTS assay to identify small molecule antagonists of the androgen receptor (AR) signaling pathway (AID 743035; active means well fitted inhibition curve with a large enough effect in the signal ratio in the repeat runs, not every such curve was filed as active; the % refers to the signal ratio). The gist of the method: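 AR-bla HEK293 reporter cells; 4 h settle at 37C/5% CO2; compound + R1881 agonist, 16 h at 37C; LiveBLAzer B/G FRET substrate 2 h RT; fluorescence intensity read. qHTS format.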

Experiment [7] has the same target. The experiment is described as follows: qHTS assay to identify small molecule agonists of the androgen receptor (AR) signaling pathway using the MDA cell line (AID 743040; further: nearly all actives have a fitted effect of over 20% in size). The gist of the method: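 Luciferase read-out, ONE-Glo, 30 min RT. Cells: MDA-kb2 AR-luc, MMTV promoter with AR and GR response elements. Compound exposure 16 h, 37C, 0% CO2, after 5 h pre-incubation. qHTS agonist mode.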

Experiment [8] can be described thus: qHTS assay to identify small molecule antagonists of the androgen receptor (AR) signaling pathway using the MDA cell line - cell viability counter screen (AID 743041; further: nearly all actives have a fitted effect of over 45% in size; further: potency means the concentration at half of the fitted maximal effect). The gist of the method: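 Cytotoxicity counter screen: MDA-kb2 AR-luc cells, compound + R1881, 16 h, 37C, 0% CO2; CellTiter-Fluor added at 15.5 h, fluorescence read after 30 min.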
Experiment [9] concerns the target Androgen receptor (Homo sapiens) (UniProt P10275). The experiment is described as follows: qHTS assay to identify small molecule antagonists of the androgen receptor (AR) signaling pathway using the MDA cell line (AID 743042; further: nearly all actives have a fitted effect of over 55% in size). The gist of the method: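 MDA-kb2 breast carcinoma cells carrying MMTV-luciferase (AR/GR responsive) were co-treated with compounds and the agonist R1881 for 16 h at 37C. Inhibition read as ONE-Glo luminescence; CellTiter-Fluor fluorescence measured in parallel for cytotoxicity.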

The nature of experiment [10]: qHTS assay to identify small molecule antagonists of the thyroid receptor (TR) signaling pathway (AID 743065). Further: nearly all actives have a fitted effect of over 55% in size. Further: potency means the concentration at half of the fitted maximal effect. The gist of the method: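 GH3.TRE-Luc rat pituitary cells (two TREs driving luciferase) were dosed with compound, then stimulated with 1 nM T3 (final) for 23.5 h at 37 C. ONE-Glo luminescence was the read-out, with CellTiter-Fluor fluorescence as the cytotoxicity counter-screen.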

Experiment [11] relates to thyroid hormone receptor (rat, GH3 cells). The experiment is described as follows: qHTS assay to identify small molecule agonists of the thyroid receptor (TR) signaling pathway (AID 743066; calls by dose curve).
Experiment [12] is described as follows: qHTS assay to identify small molecule antagonists of the estrogen receptor alpha (ER-alpha) signaling pathway - cell viability counter screen (AID 743074; calls by dose curve;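 further: HEK293 cells carrying ER-alpha-UAS-bla reporter stimulated with 17beta-estradiol; nearly all actives have a fitted effect of over 45% in size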; further: potency means the concentration at half of the fitted maximal effect).
Experiment [13] addresses Estrogen receptor (Homo sapiens) (UniProt P03372). The experiment is described as follows: qHTS assay to identify small molecule agonists of the estrogen receptor alpha (ER-alpha) signaling pathway (AID 743075; calls by dose curve;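 further: HEK293 GripTite cells with ER-alpha and UAS-driven beta-lactamase reporter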).
For experiment [14] the target is unchanged. The experiment is described as follows: qHTS assay to identify small molecule agonists of the estrogen receptor alpha (ER-alpha) signaling pathway using the BG1 cell line (AID 743079). Further: nearly all actives have a fitted effect of over 20% in size. Further: potency means the concentration at half of the fitted maximal effect.
The nature of experiment [15]: qHTS assay to identify small molecule antagonists of the estrogen receptor alpha (ER-alpha) signaling pathway using the BG1 cell line (AID 743080; calls by dose curve;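 further: BG1 cells stimulated with 17beta-estradiol alongside compound; series mostly up to about 70 µM; nearly all actives have a fitted effect of over 25% in size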). The gist of the method: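 BG1-Luc-4E2 cells (endogenous full-length ER-alpha, 4xERE luciferase) hormone-starved 5 days in charcoal-stripped FBS, plated 4,000/well for 24 h, then compound plus 17beta-estradiol for 21.5 h at 37 C; ONE-Glo luminescence read.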

A short description of experiment [16]: qHTS assay to identify small molecule antagonists of the estrogen receptor alpha (ER-alpha) signaling pathway using the BG1 cell line - cell viability counter screen (AID 743081).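 Further: compound given together with 17beta-estradiol as the ER stimulus; series mostly up to about 70 µM; nearly all actives have a fitted effect of over 45% in size.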
For experiment [17], the target named is Aromatase (Homo sapiens) (UniProt P11511). As to the kind of experiment: qHTS assay to identify aromatase inhibitors (AID 743083). Further: nearly all actives have a fitted effect of over 55% in size. Further: potency means the concentration at half of the fitted maximal effect.
Experiment [18] in a line: qHTS assay to identify small molecule antagonists of the thyroid receptor (TR) signaling pathway - cell viability counter screen (AID 743064). Further: nearly all actives have a fitted effect of over 50% in size. Further: potency means the concentration at half of the fitted maximal effect. The gist of the method: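 Rat GH3 pituitary tumor cells stably expressing two TR response elements driving luciferase were plated, rested 4 h, then dosed with library compounds and T3 (1 nM final). After 23.5 h at 37 °C, CellTiter-Fluor was added for 30 min and fluorescence recorded.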

Experiment [19] addresses Estrogen receptor (Homo sapiens) (UniProt P03372). As to the kind of experiment: qHTS assay to identify small molecule antagonists of the estrogen receptor alpha (ER-alpha) signaling pathway (AID 743069; active means well fitted curve in the direction sought with a large enough effect in the signal ratio in the repeat runs, not every such curve was filed as active; the % refers to the signal ratio). The gist of the method:
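Beta-lactamase FRET fluorescence is read after 2 hr at room temperature with LiveBLAzer B/G substrate. Before that, ER-alpha-bla HEK293 cells sit 4 hr after plating, then receive compound plus 17beta-estradiol and incubate 18 hr at 37C.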

Experiment [20] has as its target Androgen receptor (Homo sapiens) (UniProt P10275). The experiment is described as follows: qHTS assay to identify small molecule agonists of the androgen receptor (AR) signaling pathway (AID 743036; active means well fitted activation curve with a large enough effect in the signal ratio in the repeat runs, with a control signal flat, not every such curve was filed as active; the % refers to the signal ratio). The gist of the method:
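Quantitative HTS of the Tox21 10K library in HEK293 cells bearing a stably integrated UAS-controlled beta-lactamase reporter. Compound exposure lasted 16 h at 37C. Reporter activity was detected by FRET substrate fluorescence after 2 h at room temperature.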

The values that follow come from PubChem BioAssay (Tox21).

Values joined by “and” are separate entries in the source; they are usually repeats but may differ in a detail not shown here. Equal entries are not always repeated. Results filed as inconclusive are left out. Active and inactive are the calls of the source. Unless noted, the call rests on the fitted dose curve; in most records, active means well fitted curve in the direction sought with a large enough effect in the repeat runs; inconclusive means weak or mixed curves; inactive means no such curve, though single readings can be large; an effect the other way counts as inactive or inconclusive.

Aromatase (Homo sapiens), sequence (P11511 whole entry, looked up): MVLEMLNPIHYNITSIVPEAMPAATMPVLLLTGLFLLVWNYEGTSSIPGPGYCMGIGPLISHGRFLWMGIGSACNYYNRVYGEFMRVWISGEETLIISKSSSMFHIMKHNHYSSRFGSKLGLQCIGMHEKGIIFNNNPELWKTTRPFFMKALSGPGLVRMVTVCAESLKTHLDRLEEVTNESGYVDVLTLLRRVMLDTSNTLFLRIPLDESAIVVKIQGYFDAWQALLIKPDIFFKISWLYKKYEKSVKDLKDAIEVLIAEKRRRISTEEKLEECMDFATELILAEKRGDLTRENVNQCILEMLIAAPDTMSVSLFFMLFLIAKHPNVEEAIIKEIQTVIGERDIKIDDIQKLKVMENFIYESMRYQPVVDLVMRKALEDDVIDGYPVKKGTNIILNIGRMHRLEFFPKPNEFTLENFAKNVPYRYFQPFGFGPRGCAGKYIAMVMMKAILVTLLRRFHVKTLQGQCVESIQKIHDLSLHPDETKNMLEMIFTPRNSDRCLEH
Androgen receptor (Homo sapiens), sequence (P10275 whole entry, looked up): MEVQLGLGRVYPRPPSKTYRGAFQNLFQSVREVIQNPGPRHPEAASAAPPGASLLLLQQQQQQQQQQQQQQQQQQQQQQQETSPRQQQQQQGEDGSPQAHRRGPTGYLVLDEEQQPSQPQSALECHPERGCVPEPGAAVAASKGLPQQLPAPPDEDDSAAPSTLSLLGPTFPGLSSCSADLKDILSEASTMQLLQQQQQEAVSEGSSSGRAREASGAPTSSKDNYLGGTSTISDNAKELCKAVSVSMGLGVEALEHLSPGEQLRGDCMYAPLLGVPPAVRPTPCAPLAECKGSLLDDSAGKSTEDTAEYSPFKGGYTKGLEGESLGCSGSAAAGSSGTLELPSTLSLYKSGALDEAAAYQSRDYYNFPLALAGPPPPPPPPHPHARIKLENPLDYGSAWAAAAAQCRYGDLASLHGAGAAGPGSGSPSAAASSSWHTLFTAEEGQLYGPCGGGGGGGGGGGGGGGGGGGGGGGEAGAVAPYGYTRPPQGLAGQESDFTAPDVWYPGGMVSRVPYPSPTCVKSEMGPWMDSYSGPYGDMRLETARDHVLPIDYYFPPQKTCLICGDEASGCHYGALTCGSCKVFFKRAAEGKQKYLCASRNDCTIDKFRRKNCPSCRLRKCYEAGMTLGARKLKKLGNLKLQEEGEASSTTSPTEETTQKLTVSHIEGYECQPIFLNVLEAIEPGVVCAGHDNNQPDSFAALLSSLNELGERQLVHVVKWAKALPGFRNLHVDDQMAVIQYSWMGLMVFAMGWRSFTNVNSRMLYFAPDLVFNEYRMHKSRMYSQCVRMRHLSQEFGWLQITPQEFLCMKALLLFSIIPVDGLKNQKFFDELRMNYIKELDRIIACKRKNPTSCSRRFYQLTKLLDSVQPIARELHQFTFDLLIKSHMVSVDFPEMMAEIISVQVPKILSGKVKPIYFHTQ
Estrogen receptor (Homo sapiens), sequence (P03372 whole entry, looked up): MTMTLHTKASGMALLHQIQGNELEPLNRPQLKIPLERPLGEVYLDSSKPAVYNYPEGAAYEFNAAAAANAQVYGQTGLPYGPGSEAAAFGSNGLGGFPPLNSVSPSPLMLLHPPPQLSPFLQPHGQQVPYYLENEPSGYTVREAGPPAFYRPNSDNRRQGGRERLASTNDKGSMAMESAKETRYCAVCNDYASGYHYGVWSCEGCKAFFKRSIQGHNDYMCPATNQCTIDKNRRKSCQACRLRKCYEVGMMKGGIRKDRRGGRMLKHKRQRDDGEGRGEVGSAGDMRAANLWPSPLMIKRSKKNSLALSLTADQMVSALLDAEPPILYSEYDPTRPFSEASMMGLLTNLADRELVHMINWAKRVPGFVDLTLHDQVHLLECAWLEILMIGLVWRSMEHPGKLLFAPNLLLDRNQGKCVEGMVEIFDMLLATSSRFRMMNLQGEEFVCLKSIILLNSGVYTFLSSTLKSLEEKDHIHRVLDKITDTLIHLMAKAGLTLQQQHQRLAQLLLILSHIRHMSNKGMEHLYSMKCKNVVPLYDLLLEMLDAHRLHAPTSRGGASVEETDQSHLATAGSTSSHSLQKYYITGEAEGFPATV

Turning to `CCOC(=O)Cn1cccc1-c1nc(-c2ccc(OC)cc2)c(-c2ccc(OC)cc2)s1`, the Potency entry in experiment [1], in experiment [2], in experiment [3], in experiment [4], in experiment [5] and in experiment [6] was “inactive” throughout. The Potency result in experiment [8], in experiment [9], in experiment [12], in experiment [13], in experiment [14] and in experiment [15] was “inactive” in each case. Moreover, the Potency result in experiment [16] and in experiment [17] was “inactive” throughout. In addition, the compound was classed as inactive in [7] and in experiment [11]. The Potency in experiment [10] was 13.3 µM (active).

For `FC(F)(F)c1cccc(Cl)c1`, the Potency result in experiment [1], in experiment [2], in experiment [3], in [4], in experiment [5] and in experiment [6] was “inactive” throughout. For the same compound, the Potency entry in experiment [8], in experiment [18], in experiment [19], in experiment [12], in [13] and in experiment [14] was “inactive” throughout. Further, the Potency entry in experiment [15], in experiment [16] and in experiment [17] was “inactive” in each case. Moreover, the outcome in experiment [7] and in [11] was inactive.

On to `CCCC(=O)OC(C)(C)Cc1ccccc1`, for which the Potency result in [1], in experiment [2], in experiment [3], in experiment [4], in experiment [5] and in experiment [8] was “inactive” each time. Besides, the Potency result in [18], in experiment [10], in experiment [12], in [16] and in [17] was “inactive” in each case. For the same compound, the call in [11] was inactive.

Regarding `O=C(Oc1ccccc1)Oc1ccccc1`, the Potency result in [1], in experiment [2], in experiment [3], in [4], in [5] and in experiment [8] was “inactive” in each case. Besides, the Potency result in experiment [18], in experiment [10], in [19], in experiment [12], in experiment [13] and in [14] was “inactive” in each case. Also, the Potency entry in experiment [15], in experiment [16] and in [17] was “inactive” in each case. In addition, in experiment [11], the call was inactive.

`CCCCCCCCCCCCCC[N+](C)(C)C`: the Potency was 13.4 µM (active) and 29.9 µM (active) and 13.8 µM (active) in [1]; 237 nM (active) and 527 nM (active) and 217 nM (active) in experiment [2]; 298 nM (active) and 469 nM (active) and 193 nM (active) in experiment [3]; 376 nM (active) and 469 nM (active) and 217 nM (active) in [4]; 15.1 µM (active) and 21.8 µM (active) in [5]; 18.8 µM (active) and 41.8 µM (active) in experiment [8]. Besides, the Potency in experiment [18] is 4.22 µM (active) and 11.8 µM (active) and 8.63 µM (active); in experiment [10] it was 2.98 µM (active) and 5.91 µM (active) and 5.44 µM (active); in experiment [12], 23.9 µM (active) and 37.6 µM (active); in experiment [17], 10.6 µM (active) and 23.5 µM (active) and 15.3 µM (active). Further, in [11], the compound was called inactive. In addition, the Potency result in [13] and in experiment [16] was “inactive” throughout.

As to `O=C(/C=C/c1ccccc1)OC/C=C/c1ccccc1`, the Potency result in experiment [1], in experiment [5], in experiment [6], in experiment [20], in [8] and in [9] was “inactive” throughout. In addition, the Potency entry in [18], in [19], in experiment [12], in experiment [13], in [15] and in experiment [16] was “inactive” in each case. Further, the Potency result in experiment [17] is “inactive”. Besides, the Potency in experiment [2] is 17.2 µM (active); in experiment [3] it was 15.4 µM (active); in experiment [4], 13.7 µM (active); in [14], 30.6 µM (active). The call in [7] and in experiment [11] was inactive.
